Calls of active or inactive are those of the source. Unless noted, how the calls were made is not given here.
Legend:
[1] = A549 cell viability effects, profiling panel, calcein-AM fluorescence, 48 h, basal (AID 1162); conditions: higher = more signal; further: test concentration not given here
[2] = adipocyte viability effects, profiling panel, cell-based, 3T3-L1 adipocytes, calcein-AM fluorescence, 48 h, basal (AID 1163); conditions: 3T3-L1 adipocytes viability, higher = more signal; further: test concentration not given here
[3] = HepG2 cell viability effects, profiling panel, calcein-AM fluorescence, 48 h, basal (AID 1164); conditions: higher = more signal; further: test concentration not given here
[4] = MM1S cell viability effects, profiling panel, calcein-AM fluorescence, 48 h, basal (AID 1165); conditions: higher = more signal;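 further: viability of MM1S multiple myeloma cells under basal unstimulated conditions; test concentration not given here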
[5] = basal RPMI8226 viability, no added stimulus, profiling panel, cell-based, calcein-AM fluorescence, 48 h, PK04 Diversity Set (AID 1166); conditions: RPMI8226 myeloma viability, higher = more signal;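 further: cells grown under basal conditions without added stimulus; test concentration not given here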
[6] = basal HepG2 mitochondrial membrane potential changes, profiling panel, cell-based, JC-1 fluorescence, 24 h, 100 nL compound (AID 1167); conditions: higher = more signal; further: test concentration not given here
[7] = basal 3T3-L1 adipocyte mitochondrial potential changes, profiling panel, cell-based, JC-1 fluorescence, 3T3-L1 adipocytes, 24 h, 100 nL compound (AID 1168); conditions: JC-1 mitochondrial fluorescence, higher = more signal, called active from +8 up or from −8 down; further: test concentration not given here
[8] = basal RPMI8226 mitochondrial membrane potential changes, profiling panel, cell-based, JC-1 fluorescence, 24 h, 100 nL compound (AID 1169); conditions: RPMI8226 myeloma, JC-1 mitochondrial potential fluorescence, higher = more signal; further: test concentration not given here
[9] = basal MM1S mitochondrial membrane potential changes, profiling panel, cell-based, JC-1 fluorescence, 24 h, 100 nL compound (AID 1170); conditions: higher = more signal; further: test concentration not given here
[10] = A549 lung cancer cell viability effects, profiling panel, resazurin fluorescence, 24 h, PK04 Diversity Set (AID 1171); conditions: higher = more signal, called active from +8 up or from −8 down; further: test concentration not given here
[11] = HepG2 liver cancer cell viability effects, profiling panel, resazurin fluorescence, 24 h, PK04 Diversity Set (AID 1172); conditions: higher = more signal; further: test concentration not given here
[12] = basal S. cerevisiae growth modulation, no modifier, primary screen, OD600, strain BY4716, 24 h, basal condition (AID 1173); conditions: OD600, 24 h, higher = more signal, called active from +8 up or from −8 down
[13] = MM1S myeloma cell viability, profiling panel, resazurin fluorescence, basal, 24 h, PK04 Diversity Set (AID 1174); conditions: higher = more signal, called active from +8 up or from −8 down;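 further: MM1S multiple myeloma cell line; test concentration not given here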
[14] = molecular target: Dihydroorotate dehydrogenase (quinone), mitochondrial (Plasmodium falciparum (isolate 3D7)) (UniProt Q08210); assay: PfDHODH enzyme inhibitors, primary screen, biochemical, C-terminal His tag, absorbance 600 nm (AID 1175); conditions: DCIP absorbance 600 nm, higher = more signal, called active from +8 up or from −8 down;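 further: recombinant parasite enzyme with a five histidine tag at its C terminus; test concentration not given here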
[15] = P. aeruginosa biofilm formation inhibitors, primary screen, strain PAO1, LB-PBS medium, absorbance 600 nm (AID 1176); further: test concentration not given here; conditions: P. aeruginosa PAO1 growth/biofilm, A600, 12 h; higher = more signal
[16] = S. cerevisiae RM11-1a growth modifiers, primary screen, strain RM11-1a, OD600, basal, 24 h (AID 1177); conditions: OD600, 24 h, higher = more signal, called active from +8 up or from −8 down;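 further: cultures grown under basal conditions with no added stressor; test concentration not given here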
[17] = E. coli acrAB mutant growth effects, primary screen, E. coli filamentation inducers, strain DRC39, OD650, 24 h (AID 1178); conditions: higher = more signal, called active from +8 up or from −8 down;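 further: growth measured as culture turbidity by optical density at 650 nm; test concentration not given here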
[18] = E. coli acrAB mutant growth effects, primary screen, E. coli filamentation inducers, strain DRC39, OD650, 48 h (AID 1179);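 further: screen aims at cell division blockers that make cells filament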; conditions: E. coli DRC39 delta-acrAB growth, higher = more signal, called active from +8 up or from −8 down
[19] = RPMI8226 myeloma cell viability, profiling panel, resazurin fluorescence, basal, 24 h, PK04 Diversity Set (AID 1180); conditions: higher = more signal;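 further: RPMI8826 multiple myeloma cell line at 5000 cells per well; test concentration not given here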
[20] = molecular target: E3 ubiquitin-protein ligase XIAP (Homo sapiens) (UniProt P98170); assay: XIAP binders, primary screen, biophysical, small-molecule microarray, fluorescence 635 nm (AID 1181); conditions: small-molecule microarray binding, higher = more signal;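 further: score merges 667 nm emission and signal to noise over triplicate slides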
Sequence of E3 ubiquitin-protein ligase XIAP (Homo sapiens) (P98170 whole entry, looked up): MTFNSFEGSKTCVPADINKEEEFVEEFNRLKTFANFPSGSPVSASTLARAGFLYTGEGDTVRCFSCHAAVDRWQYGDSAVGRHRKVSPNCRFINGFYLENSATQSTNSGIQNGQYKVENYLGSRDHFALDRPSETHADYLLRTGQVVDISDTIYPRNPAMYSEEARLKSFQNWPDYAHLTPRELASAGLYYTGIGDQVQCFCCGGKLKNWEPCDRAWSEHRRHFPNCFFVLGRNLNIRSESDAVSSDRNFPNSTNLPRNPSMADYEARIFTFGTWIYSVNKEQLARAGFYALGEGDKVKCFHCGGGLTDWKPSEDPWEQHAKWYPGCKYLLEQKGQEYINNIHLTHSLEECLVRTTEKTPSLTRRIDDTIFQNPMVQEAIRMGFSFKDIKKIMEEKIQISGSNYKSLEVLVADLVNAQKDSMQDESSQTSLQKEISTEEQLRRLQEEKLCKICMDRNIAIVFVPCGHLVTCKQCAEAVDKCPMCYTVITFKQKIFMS

Sequence of Dihydroorotate dehydrogenase (quinone), mitochondrial (Plasmodium falciparum (isolate 3D7)) (Q08210 whole entry, looked up): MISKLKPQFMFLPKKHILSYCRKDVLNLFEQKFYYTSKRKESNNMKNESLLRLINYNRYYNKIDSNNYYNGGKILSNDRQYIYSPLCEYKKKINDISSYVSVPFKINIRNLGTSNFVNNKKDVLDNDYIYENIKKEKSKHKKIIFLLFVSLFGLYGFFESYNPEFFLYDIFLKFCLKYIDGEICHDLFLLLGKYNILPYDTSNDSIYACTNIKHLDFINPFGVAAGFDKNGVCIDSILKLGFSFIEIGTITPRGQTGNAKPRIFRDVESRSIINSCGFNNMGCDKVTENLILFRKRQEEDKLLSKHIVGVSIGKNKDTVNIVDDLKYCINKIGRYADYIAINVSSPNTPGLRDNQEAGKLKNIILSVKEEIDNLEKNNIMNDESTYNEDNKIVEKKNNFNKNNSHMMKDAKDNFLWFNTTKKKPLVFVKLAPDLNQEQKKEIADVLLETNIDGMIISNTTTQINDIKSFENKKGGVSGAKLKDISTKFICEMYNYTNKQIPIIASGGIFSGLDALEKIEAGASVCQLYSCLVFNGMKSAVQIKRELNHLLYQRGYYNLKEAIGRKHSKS

SMILES	z-score [1]	z-score [2]	z-score [3]	z-score [4]	z-score [5]	z-score [6]	z-score [7]	z-score [8]	z-score [9]	z-score [10]	z-score [11]	z-score [12]	z-score [13]	composite z-score [14]	z-score [15]	z-score [16]	z-score [17]	z-score [18]	z-score [19]	composite z-score [20]
CN1C(=O)C2C=CC(C(O)c3ccc(F)cc3)N(NC(=O)OC(C)(C)C)C2C1=O (stereo not given)	-0.834	-0.528	0.0643	-2.82	-0.0542	-0.8	-0.517 (inactive)	0.247	1.3	-1.18 (inactive)	-1.37	1.18 (inactive)	-0.67 (inactive)	0.929 (inactive)	0.503 (inactive)	1.09 (inactive)	-0.592 (inactive)	-0.764 (inactive)	-1.37	0.171
COCCCNC(=O)[C@@H]1c2ccccc2C(=O)N(C2Cc3ccccc3C2)[C@H]1c1ccc(CO)cc1	1.12	0.275	0.165	0.155	0.261	2.94	-0.17 (inactive)	0.217	0.494	0.58 (inactive)	-0.138	-0.483 (inactive)	0.354 (inactive)	-0.774 (inactive)	0.388 (inactive)	-0.344 (inactive)	0.722 (inactive)	0.468 (inactive)	0.653	-0.169
C=C(COC)C(=O)CC[C@H](OC(C)=O)c1ccc(OCCO)cc1	-0.522	1.72	-0.974	-2.6	-0.887	0.692	-0.213 (inactive)	-0.0964	1.3	0.0933 (inactive)	-0.429	-0.408 (inactive)	-0.267 (inactive)	-0.998 (inactive)	-0.116 (inactive)	-0.83 (inactive)	-0.238 (inactive)	0.53 (inactive)	-0.873	-0.326
[N-]=[N+]=NCc1ccccc1C[C@]1(C(=O)N2CCOCC2)COC(c2ccc(OCCCO)cc2)=N1	0.0386	0.926	0.383	-3.46	-2.89	1.72	0.665 (inactive)	-0.843	-0.968	-0.36 (inactive)	0.0629	-2.42 (inactive)	0.117 (inactive)	0.42 (inactive)	0.715 (inactive)	1.43 (inactive)	2.56 (inactive)	1.71 (inactive)	0.698	0.18
COCCCNC(=O)[C@@]1(Sc2ccc(C)cc2)CC(=O)N(Cc2ccccc2Cl)[C@@H]1c1ccc(CO)cc1I	0.217	0.0816	-0.115	-1.88	-2.32	-0.51	-0.695 (inactive)	-0.175	-1.76	-0.268 (inactive)	0.0727	-3.06 (inactive)	-3.21 (inactive)	-2.66 (inactive)	0.242 (inactive)	-1.07 (inactive)	0.0085 (inactive)	-0.0682 (inactive)	-2.38	-0.138
Cc1nc2cc(Br)ccc2c(=O)n1Cc1cccc(O)c1	-0.508	-0.396	0.454	-0.301	0.244	-0.0434	1.62 (inactive)	-0.536	-0.432	0.246 (inactive)	0.674	-0.496 (inactive)	-1.23 (inactive)	0.0596 (inactive)	1.38 (inactive)	0.0164 (inactive)	0.381 (inactive)	0.776 (inactive)	-0.505	0.0674
O=C1C2C=CC(C(O)c3cccc(O)c3)N(Nc3ccccc3)C2C(=O)N1c1ccccc1 (stereo not given)	-0.671	-0.096	-1.22	-0.109	-0.444	-2.04	0.166 (inactive)	-0.0193	-1.37	-0.224 (inactive)	-0.491	-0.774 (inactive)	-1.05 (inactive)	-0.791 (inactive)	0.67 (inactive)	0.196 (inactive)	-0.0671 (inactive)	0.0995 (inactive)	-0.985	-0.0806
CCOC(=O)C1=CCN(S(=O)(=O)c2ccc(C)cc2)C1c1ccccc1 (stereo not given)	-0.973	-0.205	-0.535	-0.455	-1.21	-1.62	-0.804 (inactive)	0.443	-0.583	0.739 (inactive)	-0.17	0.218 (inactive)	-0.612 (inactive)	-0.551 (inactive)	0.449 (inactive)	0.58 (inactive)	-0.564 (inactive)	-0.359 (inactive)	-1.01	-0.0957
C=C(COC)/C(=C/C[C@@H](OC(=O)c1ccncc1)c1ccccc1OCCO)c1cc(C(=O)OC)ccc1OC	2.37	-0.193	-0.11	-3.29	-1.63	1.35	-1.04 (inactive)	-0.735	-1.9	0.314 (inactive)	0.106	-1.35 (inactive)	-1.03 (inactive)	-4 (inactive)	0.825 (inactive)	0.0248 (inactive)	0.404 (inactive)	0.32 (inactive)	-1.35	-0.211

Reference: PubChem BioAssay
